In the library only some 21% were active in any assay of this set; here they are far more common.
Pf growth 96h – P. falciparum growth inhibition at 96 hours; P. falciparum luciferase reporter growth, 96 h; Potency, µM (doses to about 28.7 µM), usual class: inhibitors; 6.9% of 320,000 active; AID 504834
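Compounds incubated with erythrocytes infected by luciferase-expressing P. falciparum (2% hematocrit, 0.05% parasitemia final) for 96 hours, 37 C in 5% CO2. Growth inhibition scored as decreased luciferase luminescence.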
Shiga toxin inh – inhibitors of Shiga toxin in Vero cells; AID 2315; 9.2% of 290,000 active; Vero cells, Shiga toxin protein synthesis inhibition reporter; inhibition, % at 38.7 µM; in the data active = inhibition mostly above about 28%, no sharp cut-off; inactive = mostly below about 43%
Pf growth 48h – inhibits P. falciparum growth in the first generation, 48 h. P. falciparum luciferase growth in erythrocytes, 48 h. Potency, µM (top dose mostly 28.7 µM), usual class: inhibitors. 5.9% of 310,000 active
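Compounds are pin-transferred into medium, infected erythrocytes (2% hematocrit, 0.1% parasitemia final) are added, and plates sit one parasite generation at 37 C in 5% CO2. Detection reagent is then added and luminescence measured.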
Cycloheximide cs – counter-screen hit for Shiga toxin inhibitors, cycloheximide; 12% of 300,000 active; cell reporter, cycloheximide protein synthesis inhibition counterscreen; max response, %; AID 2314; in the data active = max response mostly above about 13%, no sharp cut-off; inactive = mostly below about 14%; note: read at 38.3 µM for the half of the compounds with a filed dose
Numbers stand for hits; i = inactive; ? = inconclusive; nt = no result given; [ ] = dose if it differs, or a comment. Unless noted, calls come from the whole dose curve; as a rule, active = well fitted inhibition curve with a large enough effect; inconclusive = small, poorly fitted or top-dose-only effect, or another doubt; inactive = no such curve, though single readings can be large or run the other way.

SMILES	Pf growth 96h	Shiga toxin inh	Pf growth 48h	Cycloheximide cs
N/C(=N\OC(=O)C1CCCCC1)c1ccncc1	i	30.2	i	10.9
O=C(NNC1CC(=O)N(c2ccc(Br)cc2)C1=O)c1cccnc1 (stereo unspecified)	i	i	i	i
CC1=Nc2ccccc2N=C(NC(=O)CSC(=S)N2CCCCC2)C1c1ccccc1 (stereo unspecified)	?	i	13.1µM	i
CN(CC(=O)N1CCc2ccccc2C1)c1ccccc1	i	i	i[0.00184 µM]	i
c1ccc(-c2cn(CC3CCCCC3)nn2)cc1	i	45	i	37
CC(=O)Nc1cccc(NC(=O)c2ccco2)c1	?	i	i	i
CCN(CC)C(=O)c1sc(NC(=O)C(C)C)c(C#N)c1C	i	i	i	i
CC(CC(=O)NCc1ccco1)S(=O)(=O)c1ccc2c(c1)CCN2C(=O)C1CC1 (stereo unspecified)	8.3µM	i	i	i
CCOC(=O)c1c(-c2ccccc2)csc1NC(=O)CSc1nncs1	?	i	9.3µM	i
CC(C)NCC(O)c1ccc2ccccc2c1 (stereo unspecified)	4.7µM	nt	1.5µM	nt
Cc1ccnc(NC(=O)C2CCN(S(=O)(=O)c3cccc(C(F)(F)F)c3)CC2)c1	?	i	?	14
Cc1ccc([N+](=O)[O-])cc1NC(=S)NC(=O)C(C)(C)C	i	i	i	14.0
COCC1COS(=O)(=O)NC1(C)C (stereo unspecified)	i	i	i	i
CC(C)COC(=O)C1C(=O)CC(C)(O)C(C(=O)OCC(C)C)C1c1cccnc1 (stereo unspecified)	nt	i	9.28µM	i
COc1ccccc1Nc1nc(NCCO)nc(N)c1[N+](=O)[O-]	?	i	?	i
CN(C)S(=O)(=O)N1CCC(n2nccc2NC(=O)CCCc2ccccc2)CC1	5.2µM	i	?	i
CC(=O)NC1C(=O)N=C(SC(C)C(=O)Nc2cccc(Cl)c2)NC1=O (stereo unspecified)	i[5.75 µM]	i	i	i
Cc1ccc(CNC(=O)CN(C)S(=O)(=O)c2cccc3nsnc23)cc1	i	i	i	i
Cn1nc(C(=O)NNC(=O)C2CSC3(C)CCC(=O)N23)c2ccccc2c1=O (stereo unspecified)	i	nt	i	nt
CCN(CC)c1ccc(C(=O)N/N=C/c2ccccc2OC(F)F)cc1	?	i	10µM	26
CC(=O)N1c2ccccc2C(=O)C1N(C)c1ccc(C)cc1 (stereo unspecified)	i	45	i	33
C#CCOC(=O)c1cc(Cl)c(=O)n(Cc2ccc(Cl)cc2Cl)c1	i	i	?	i
CCC(CC)NC(=O)c1cc(S(=O)(=O)N2CCCCC2)ccc1N1CCOCC1	?	nt	i	nt
CN(C)S(=O)(=O)c1cccc(NC(=O)CN2C(=O)NC(CCc3ccccc3)C2=O)c1 (stereo unspecified)	i	i	?	i
C#CC(=O)N(c1ccc(OC)c(OC)c1)C(C(=O)NC1CCCC1)c1cccs1 (stereo unspecified)	i	i	i	i
SMILES	Pf growth 96h	Shiga toxin inh	Pf growth 48h	Cycloheximide cs
COC(=O)c1ccc(CNC(=O)C23CC4CC(CC(C4)C2)C3)cc1	i	i	i	i
CC(C)c1nc(CNC(=O)c2ccc(OC3CCN(Cc4ccccn4)CC3)cc2)cs1	i	i	i	i
COc1cc2c(cc1OC)CN(C(=O)C1CCCN(C(=O)c3ccc(Cl)cc3)C1)CC2 (stereo unspecified)	i	nt	?	nt
Cc1ccc(O)c(C(=O)CC(=O)c2ccc(C(C)(C)C)cc2)c1	?	nt	?	23.2
CCCN1CCC(NCc2cn(C)nc2-c2ccc(Oc3ccccc3)cc2)CC1	?	i	1.7µM	i
CCNc1c(NC(=O)COc2ccc(Cl)cc2)c(=O)oc2ccccc12	?	i	?	i
COCCn1cc(C(=O)c2ccccc2OCC(=O)Nc2cc(C)on2)cc(C#N)c1=O	i	i	i	i
OC(COc1ccccc1)Cn1c2ccccc2c2ccccc21 (stereo unspecified)	i	i	?	i
c1cncc(-c2nc(NCc3ccc4c(c3)OCO4)c3ccccc3n2)c1	10µM	i	13µM	i
O=C(/C=C/c1ccc2c(c1)OCCCO2)c1ccc2ccccc2c1O	i	40	i	12
C=CCNc1ncnc2c1cnn2-c1ccc(OC)cc1	i	61	i	30
CC(C)OC(=O)C1C(=O)CC(C)(O)C(C(=O)OC(C)C)C1c1ccc(F)cc1 (stereo unspecified)	?	i	nt	i
COc1ccc(Cl)cc1C(=O)NNC(=O)C1CCCO1 (stereo unspecified)	i	nt	i	nt
N/C(=N\OC(=O)C1CCCCC1)c1ccc(Br)cc1	i	51.2	i	22.7
C/C(=N\NC(=O)c1ccc(NS(=O)(=O)c2cccs2)cc1)c1cccs1	i	i	i	i
COC(=O)c1ccc2[nH]c(C(C)(C)O)c(C)c2c1	i	40	i	23
NC(=S)NS(=O)(=O)c1ccc(N)cc1	i	nt	i	nt
CCn1c(SCC(=O)N2CCCCC2)nc2c(c1=O)SCC2	?	i	?	i
O=C(N/N=C/c1cccc([N+](=O)[O-])c1)c1nc2ccccc2c(=O)[nH]1	i	i	i	19
O=S1(=O)c2cccc3cccc(c23)N1CCBr	i	i	i	i
O=C(COc1ccccc1)Nc1nn[nH]n1	i	i	i	i
N#Cc1ccccc1NC(=O)CN(Cc1ccccc1)Cc1ccccc1	?	i	?	i
Cc1cnc(C(=O)NC2CCSc3ccccc32)cn1 (stereo unspecified)	?	i	i	i
Fc1cccc(CSc2ccc(-c3ccc4c(c3)OCO4)nn2)c1	i	i	i	i
CCC(C)(C)C1CCC(=NNc2nc3ccccc3[nH]2)CC1 (stereo unspecified)	10µM	81	10µM	36
SMILES	Pf growth 96h	Shiga toxin inh	Pf growth 48h	Cycloheximide cs
Cc1ccc(C(=O)COC(=O)CCN2C(=O)C3C4C=CC(C5CC45)C3C2=O)cc1 (stereo unspecified)	i	i	i	i
O=C(NCCCN1CCOCC1)c1cn(-c2ccccc2)nc1-c1cccs1	i	i	nt	i
CCc1ccc(NC(=S)N2CCC(NC(=O)c3ccccc3)CC2)cc1	?	i	i	i
Cc1ccccc1Nc1nc(-c2cccnc2)nc2ccccc12	?	i	?	i
Cc1cc(F)ccc1S(=O)(=O)NCC(c1cccnc1)N1CCc2ccccc21 (stereo unspecified)	i	i	?	i
CC(=O)OC(C(=O)NCCN1CCOCC1)c1c(F)cccc1F (stereo unspecified)	i	i	i	i
CSc1nsc(SCc2ccc(F)cc2)n1	nt	i	i	13
CC(C)NC(=O)COc1ccccc1C#N	?	i	i	i
COc1ccc(Nc2nc(-c3cccs3)nc3ccccc23)cc1	i	i	i	i
COc1ccc(NC(=O)c2coc(C)c2)cc1	i	54.0	i	29.2
CCCCNC(=S)N/N=C/c1cccc(OCC)c1O	1.5µM	30	?	i
Cc1ccc(O)c(C(=O)c2cnc3c(c2)COc2ccc(C)cc2-3)c1	?	i	13.1µM	i
N#C/C(=N\Nc1ccccc1[N+](=O)[O-])C(=N)N1CCCCC1	i	66.9	i	30.6
O=C(N=C1SCC(=O)N1c1ccccc1)c1ccco1	i	i	nt	31.1

Bioassay records: PubChem BioAssay, National Center for Advancing Translational Sciences (NCATS)
